For 10 sequences, binding signal results are on record in paper PMC8384837, “Expanding the binding specificity for RNA recognition by a PUF domain”.

Common to all, as to experiment: yeast three-hybrid, YBZ-1, SC-Leu-His + 0.5 mM 3-AT, 4 days
Common to all, as to settings: tags: N-Gal4 AD-HA kept; label: inside an RPR1-promoter hybrid RNA with tandem MS2 sites; ssRNA

In assay [1] the target is PUM1 PUF domain R8-RWG (Homo sapiens, UniProt Q14671 828-1176, N1122R;Y1123W;Q1126G). Summed up: (§1)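 The interaction score is the log change in variant frequency from input to selection. Scores were computed in log2 with a pseudocount of 1 for absent variants, using Illumina sequencing of PCR-amplified repeat regions. The input came from four days on SC-Leu and the selection from four days on SC-Leu-His + 0.5 mM 3-AT. The cells were strain YBZ-1 (LexA–MS2 coat fusion, HIS3 reporter) co-expressing Pumilio-1 PUF domain libraries and matching RNA elements from a centromeric plasmid.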

Assay [2] deals with PUM1 PUF domain R8-CHP (Homo sapiens, UniProt Q14671 828-1176, N1122C;Y1123H;Q1126P). The essentials: as §1
In assay [3] the target is PUM1 PUF domain R8-RQR (Homo sapiens, UniProt Q14671 828-1176, N1122R;Y1123Q;Q1126R). The essentials:
as §1

In assay [4] the target is PUM1 PUF domain R4-ERC (Homo sapiens, UniProt Q14671 828-1176, N971E;H972R;Q975C). Summed up:
as §1

The target in assay [5] is PUM1 PUF domain R5-RNE (Homo sapiens, UniProt Q14671 828-1176, C1007R;R1008N;Q1011E). The essentials: as §1
For assay [6], the target named is PUM1 PUF domain R7-QTR (Homo sapiens, UniProt Q14671 828-1176, S1079Q;N1080T;E1083R). Summed up: as §1
In assay [7] the target is PUM1 PUF domain R1-TVR (Homo sapiens, UniProt Q14671 828-1176, S863T;R864V;Q867R). The essentials:
as §1

In assay [8] the target is PUM1 PUF domain R1-KFR (Homo sapiens, UniProt Q14671 828-1176, S863K;R864F;Q867R). Summed up:
as §1

Assay [9] addresses PUM1 PUF domain R2-LWS (Homo sapiens, UniProt Q14671 828-1176, N899L;Y900W;Q903S). Summed up:
as §1

The target in assay [10] is PUM1 PUF domain R3-CPG (Homo sapiens, UniProt Q14671 828-1176, R936P;Q939G). The essentials:
as §1

For “GGCUAGAACUAGUGGAUCCCCCGGCGCCCGGCGGCUCGAGCCCGGGUAAGCGUAAAUAGUCUGCAUGCCGCCGGGCGCCAUGCCUGCAGGUCGACUCUAGAAAACAUG”, the binding signal was 6.94 log2 enrichment (interaction score) in [1], 2.6 log2 enrichment (interaction score) in assay [2] and 3.05 log2 enrichment (interaction score) in [3]. With “GGCUAGAACUAGUGGAUCCCCCGGCGCCCGGCGGCUCGAGCCCGGGUAAGUGUACAUAGUCUGCAUGCCGCCGGGCGCCAUGCCUGCAGGUCGACUCUAGAAAACAUG”, the binding signal in assay [4] is 0.16 log2 enrichment (interaction score). Take “GGCUAGAACUAGUGGAUCCCCCGGCGCCCGGCGGCUCGAGCCCGGGUAAGUGUUAAUAGUCUGCAUGCCGCCGGGCGCCAUGCCUGCAGGUCGACUCUAGAAAACAUG”: the binding signal in assay [5] was 3.73 log2 enrichment (interaction score). Regarding “GGCUAGAACUAGUGGAUCCCCCGGCGCCCGGCGGCUCGAGCCCGGGUAAGUUUAAAUAGUCUGCAUGCCGCCGGGCGCCAUGCCUGCAGGUCGACUCUAGAAAACAUG”, the binding signal in [6] is 2.39 log2 enrichment (interaction score). Regarding “GGCUAGAACUAGUGGAUCCCCCGGCGCCCGGCGGCUCGAGCCCGGGUAAGUGUAAAUCGUCUGCAUGCCGCCGGGCGCCAUGCCUGCAGGUCGACUCUAGAAAACAUG”, the binding signal in assay [7] is 3.55 log2 enrichment (interaction score). “GGCUAGAACUAGUGGAUCCCCCGGCGCCCGGCGGCUCGAGCCCGGGUAAGUGUAAAUUGUCUGCAUGCCGCCGGGCGCCAUGCCUGCAGGUCGACUCUAGAAAACAUG”: the binding signal in assay [8] is 3.96 log2 enrichment (interaction score).

As to “GGCUAGAACUAGUGGAUCCCCCGGCGCCCGGCGGCUCGAGCCCGGGUAAGUGUCAAUAGUCUGCAUGCCGCCGGGCGCCAUGCCUGCAGGUCGACUCUAGAAAACAUG”, the binding signal in assay [5] was 2.14 log2 enrichment (interaction score). As to “GGCUAGAACUAGUGGAUCCCCCGGCGCCCGGCGGCUCGAGCCCGGGUAAGUGUAAAAAGUCUGCAUGCCGCCGGGCGCCAUGCCUGCAGGUCGACUCUAGAAAACAUG”, the binding signal in assay [9] is 7.72 log2 enrichment (interaction score). Same read-out and setting: in the case of “GGCUAGAACUAGUGGAUCCCCCGGCGCCCGGCGGCUCGAGCCCGGGUAAGUGUAAAGAGUCUGCAUGCCGCCGGGCGCCAUGCCUGCAGGUCGACUCUAGAAAACAUG” it was 4.16 log2 enrichment (interaction score).

In the case of “GGCUAGAACUAGUGGAUCCCCCGGCGCCCGGCGGCUCGAGCCCGGGUAAGUGUAAAUAGUCUGCAUGCCGCCGGGCGCCAUGCCUGCAGGUCGACUCUAGAAAACAUG”, the binding signal was 2.23 log2 enrichment (interaction score) in [9]; 5.92 log2 enrichment (interaction score) in [1]; 0.7 log2 enrichment (interaction score) in [2]; 4.37 log2 enrichment (interaction score) in [4]; 2.95 log2 enrichment (interaction score) in assay [10]; 0.6 log2 enrichment (interaction score) in assay [3].
